# From PubChem BioAssay (NCI)
# “And” between values parts separate entries of the source, which are not always exact repeats. Identical values can stand only once. The panel holds about 83,000 compounds, 20% with a hit somewhere; the sample as a whole holds those more often.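 48-hour exposure, single concentration, 96-well plates; percent growth endpoint where 0 means no net growth. Active: below 10.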 A number with no mark means an inactive call. The source made the active and inactive calls.
# System: MDA-MB-468 breast
# Test: NCI-60 one-dose screen, 48 h (100 = growth as untreated, 0 = no growth, -100 = all killed)
smiles,measurement,setting,value
CC1(C)OCC2OC3(C(=O)O)OC(C)(C)OC3C2O1 (stereo not given),growth,10 µM unless noted,98.5%
CC(=O)O[C@H]1[C@H](CC#CC#CC[C@@H]2C[C@]3(C)[C@H]4CC=C5[C@H]6[C@@H](C)[C@H](C)CC[C@]6(C(=O)NCCN(CCN)CCN)CC[C@@]5(C)[C@]4(C)CC[C@H]3C(C)(C)[C@H]2OC(C)=O)C[C@]2(C)[C@H]3CC=C4[C@H]5[C@@H](C)[C@H](C)CC[C@]5(C(=O)NCCN(CCN)CCN)CC[C@@]4(C)[C@]3(C)CC[C@H]2C1(C)C,growth,10 µM unless noted,1.36% (active)
CC(=O)c1c(C)nc(-c2cc(C)cc(Cl)c2)nc1-c1cccc(Oc2ccccc2)c1,growth,10 µM unless noted,60.8%
Nc1n[nH]c2cccc(C#Cc3cccc(C(=O)Nc4ccc(Cl)c(C(F)(F)F)c4)c3)c12,growth,10 µM unless noted,74.4%
O=[N+]([O-])c1ccc(Oc2ccc(-c3ccccc3)cc2)cc1,growth,10 µM unless noted,71.4%
O=C(Nc1ncc(Cc2cc(C(F)(F)F)ccc2Cl)s1)C(=S)N1CCOCC1,growth,10 µM unless noted,84.3%
O=NN(CCCl)C(=O)NCc1ccc(-c2ccc(CNC(=O)N(CCCl)N=O)cc2)cc1,growth,10 µM unless noted,101%
COc1cccc(CCN2C(=O)CCC3=C2CCC3=O)c1,growth,10 µM unless noted,103%
Cc1cc(N2CCCCC2)nc(N(CCCNc2ccnc3cc(Cl)ccc23)Cc2ccco2)n1,growth,10 µM unless noted,6.73% (active)
COc1cc2nc(-c3ccc(C(F)(F)F)cc3)cc(OCCCN3CCCCC3)c2cc1OC,growth,10 µM unless noted,52.5%
O=C(c1ccccc1)c1ccc(-c2ccc(O)cc2)cc1,growth,10 µM unless noted,-16.5% (active)
NC(N)=N/N=C/c1ccc(-c2ccc(-c3ccc(Cl)cn3)s2)cc1,growth,10 µM unless noted,94.4%
COc1cc2nccc(Oc3ccc(NC(=O)C4(C(=O)Nc5c(F)cc(F)cc5F)CC4)cc3)c2cc1Oc1ccc(N)cn1,growth,10 µM unless noted,33.3%
COc1cc(-c2nc3ccc(C)cc3[nH]2)ccc1OCc1nnc(-c2ccc(CC(C)C)cc2)o1,growth,10 µM unless noted,116%
CCCCCCCC/C=C\CCCCCCCC(=O)Oc1cccc2cccnc12,growth,10 µM unless noted,121%
C=C(C)[C@@H]1CCC[C@]2(COS(=O)(=O)c3ccc(C)cc3)CC[C@]3(C)[C@@H](CC[C@@H]4[C@@]5(C)CCCNC(C)(C)[C@@H]5CC[C@]43C)[C@@H]12,growth,10 µM unless noted,-78.2% (active)
COc1ccc(C(=O)c2c(N)nc3n2CCCC3)cc1OC,growth,10 µM unless noted,97.7%
NC(=O)CN1CCN(c2ccccc2Cl)CC1,growth,10 µM unless noted,108%
CCCCCCN(CCCCCC)c1ccc(/C=C2/SC(=O)N(c3nc(N4CCCC4)nc(N4CCCC4)n3)C2=O)c(C)c1,growth,10 µM unless noted,59%
CC/C=C\C/C=C\C[C@H](O)C/C=C1/C(=O)C=C[C@@H]1C/C=C\CCCC(=O)OC,growth,10 µM unless noted,-51.7% (active)
CN(C)CC1(C)Cc2ccsc2C1O (stereo not given),growth,10 µM unless noted,104% and 109%
CC1C=CC(OC(=O)C(C)(O)CCC(O)(C(=O)OC2CC(O)C(C(C)C)CC2(C)O)C(C)C)(C(C)C)CC1 (stereo not given),growth,10 µM unless noted,-69.9% [4.63 µM] (active)
COc1ccc([N+](=O)[O-])c(C(=O)O)c1,growth,10 µM unless noted,96.4%
CC1NC(=S)NC(=O)/C1=C/c1cc(=O)oc2c1ccc1ccccc12 (stereo not given),growth,10 µM unless noted,103%
NS(=O)(=O)c1ccc(-n2nc(C(=O)N/N=C\c3ccc(F)cc3)cc2-c2ccc(Cl)cc2)cc1,growth,10 µM unless noted,112%
O=c1nc(-c2ccccc2)c2cc(-c3ccc(N4CCCC4)nc3)ccc2[nH]1,growth,10 µM unless noted,48.4%
O=C1C=CC2(O)OC(c3ccccc3)CC(=O)C2=C1O (stereo not given),growth,10 µM unless noted,70.7%
CCNC(=O)N1CCc2cc(OC)c(OCCc3ccc(OC)cc3)cc2C1c1ccc(Cl)cc1C (stereo not given),growth,10 µM unless noted,-1.44% (active)
COc1cccc2c1C(=O)c1c(O)c3c(c(O)c1C2=O)C[C@@](O)(C(=O)CO)C[C@@H]3OC1CC(N)C(O)C(C)O1 (stereo not given in full),growth,0.0025 µM,95.2%
same,growth,2.5 µM,10.4%
CCCCCCCCCCCCCCCc1ccc(Cl)c(O)c1Cl (tested in a mixture with another compound),growth,0.25 µM,8.94% (active)
CNC(=O)c1cc(Oc2ccc(CC(=O)Nc3cc(C(C)(C)C)nn3C)cc2)ccn1,growth,1 µM,28.7%
same,growth,30 µM,19.7%
CC(=O)O[C@H]1C(=O)[C@@]2(C)[C@H]([C@H](OC(=O)c3ccccc3)[C@]3(O)C[C@H](OC(=O)[C@H](O)[C@@H](NC(=O)c4ccccc4)c4ccccc4)C(C)=C1C3(C)C)[C@]1(OC(C)=O)CO[C@@H]1C[C@@H]2O,growth,2.5 µM,-25.5% (active)
same,growth,5 µM,-21.9% (active)
